Assay outcomes from PubChem BioAssay.
An excerpt weighted towards active compounds, which were near 9.3% of everything screened.
FLuc counter = firefly luciferase modulation, counter-screen for miR-21 project | 360,000 compounds, 6.9% hits | Potency, µM (highest dose often 57.5 µM), for the others: top-dose activity change, negative = inhibition, usual class: inhibitors | P08659 | purified FLuc, Km substrates, luminescence inhibition | AID 588342;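 note: plate controls were vehicle for no effect and reference inhibitor for full effect; nearly all actives have a fitted effect of over 55% in size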
Target sequence (P08659 whole entry, looked up): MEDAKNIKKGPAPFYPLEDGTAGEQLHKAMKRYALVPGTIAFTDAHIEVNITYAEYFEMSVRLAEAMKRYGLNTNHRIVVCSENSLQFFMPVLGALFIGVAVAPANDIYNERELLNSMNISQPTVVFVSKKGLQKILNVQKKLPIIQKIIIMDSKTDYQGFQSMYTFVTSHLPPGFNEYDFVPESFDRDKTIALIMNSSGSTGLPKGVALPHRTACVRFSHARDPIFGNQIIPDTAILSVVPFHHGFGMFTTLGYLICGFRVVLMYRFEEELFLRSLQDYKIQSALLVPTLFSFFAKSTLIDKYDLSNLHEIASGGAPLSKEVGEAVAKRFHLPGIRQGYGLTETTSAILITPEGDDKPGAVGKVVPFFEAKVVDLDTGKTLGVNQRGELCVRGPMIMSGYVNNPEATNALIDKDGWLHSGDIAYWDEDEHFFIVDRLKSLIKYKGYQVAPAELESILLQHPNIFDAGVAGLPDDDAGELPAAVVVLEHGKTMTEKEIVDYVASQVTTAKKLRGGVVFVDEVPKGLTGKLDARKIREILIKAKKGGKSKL
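Biochemical qHTS of compounds, final roughly 60 µM downward over six points, against 10 nM purified firefly luciferase using Km concentrations of substrates (10 uM D-luciferin, 10 uM ATP) in Tris acetate pH 7.5 buffer; luminescence output.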
SMN2 splice enh = SMN2 splice variant enhancement | 210,000 compounds, 2.8% hits | AID 1458 | Potency, µM (titrated, usually from 46.1 µM), for the others: top-dose activity change, positive = activation, actives largely listed as activators | HEK293 SMN2-luciferase splicing reporter, luminescence, 30-36 h; note: % of control where 0% means no effect; nearly all actives have a fitted effect of over 55% in size
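qHTS luciferase splicing reporter: luminescence rises when SMN2 exon 7 is included in transfected HEK293 cells. Compound exposure lasted 30-36 h at 37C, with 4.5 mM final sodium butyrate as control, followed by a ONE-Glo read.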
NPC1 promoter act = NPC1 promoter activation; AID 485313; 320,000 compounds, 2.4% hits; Potency, µM (top dose mostly 9.22 µM), without a hit: at the top dose activation, usual class: activators; Huh7 NPC1 promoter luciferase reporter, 24 h; note: % of control where 0% means no effect; nearly all actives have a fitted effect of over 60% in size
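Luminescence read-out of NPC1 promoter-driven luciferase in stably transfected Huh7 cells; compounds delivered in DMSO and left 24 h at 37C, 5% CO2, qHTS titration format.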
ELG1 genotox = genotoxicity induction in ELG1-luciferase HEK293T cells; HEK293T ELG1-luciferase reporter, luminescence, 16 h; Potency, µM (series often up to 46 µM), without a hit: top-dose activity change, positive = activation, actives largely listed as activators; 330,000 compounds, 1.3% hits; note: % of control where 0% means no effect; nearly all actives have a fitted effect of over 60% in size
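Cells (2,000/well) expressing the ELG1-luciferase fusion are dosed by pin tool and kept 16 hr at 37 °C, 5% CO2. Signal comes from ONE-Glo luciferase reagent after 30 min at room temperature.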
Rab9 prom act = Rab9 promoter activation. Potency, µM (highest dose often 9.22 µM), for inactives: at the top dose activation, negative = inhibition, most hits filed as activators. AID 485297. 320,000 compounds, 2.8% hits. Huh7 Rab9 promoter-luciferase reporter, luminescence, 24 h; note: % of control where 0% means no effect; nearly all actives have a fitted effect of over 60% in size
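Cells were plated at 1500 per well in reduced-serum medium with 10% FBS and left 2 h. Compound in DMSO was then added for 24 h at 37 °C. Reporter signal was read by luminescence after 10 min with luciferase detection reagent.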
ELG1 DNA repair = blocks ELG1-dependent DNA repair in HEK293T cells. Potency, µM (series often up to 46.1 µM), inactives show top-dose activity change, negative = inhibition, actives largely listed as inhibitors. 330,000 compounds, 2.3% hits. HEK293T ELG1-luciferase reporter, luminescence, 16 h; DNA damage induced by 5-fluorouridine; note: % is set by controls: 0 for no effect and ±100 for the full control effect; nearly all actives have a fitted effect of over 55% in size
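DMSO vehicle served as the neutral condition. Each well held 2,000 cells given 5-fluorouridine plus compound; after 16 hr at 37 °C/5% CO2, ONE-Glo was added and luciferase measured 30 min later.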
Numbers without * were called inactive. Calls come from the whole dose curve; as a rule, active = well fitted curve in the direction sought with a large enough effect; inconclusive = small, poorly fitted or top-dose-only effect, or another doubt; inactive = no such curve, though single readings can be large; an effect the other way counts as inactive or inconclusive. Potency is the fitted concentration of half-maximal effect.

What do the screens show for `O=C(O)c1cc(NC(=O)c2cccc(N3C(=O)c4ccccc4C3=O)c2)cc(C(=O)O)c1`?
FLuc counter: -13%; NPC1 promoter act: -4%; ELG1 genotox: 3%; Rab9 prom act: 6%; ELG1 DNA repair: 10%

Results for CCn1nc(C)c(C(=O)Nc2cc(Oc3cc(C)cc(C)c3)cc([N+](=O)[O-])c2)c1C ?
FLuc counter: 3%; SMN2 splice enh: -54%; NPC1 promoter act: -12%; ELG1 genotox: -2%; Rab9 prom act: -10%; ELG1 DNA repair: 13µM*

How did C/C(=N/N=C/c1ccc(N(C)C)cc1)c1ccccc1 do in these assays?
FLuc counter: 0.17µM*; SMN2 splice enh: 0.5µM*; NPC1 promoter act: 0.28µM*; ELG1 genotox: 0.37µM*; Rab9 prom act: 0.11µM*; ELG1 DNA repair: inconclusive

What do the screens show for `CC1CCC/C(=N\NC(=O)Nc2ccccc2)C1` (configuration not stated)?
FLuc counter: 15µM*; NPC1 promoter act: -1%; ELG1 genotox: 6%; Rab9 prom act: 1%; ELG1 DNA repair: 28%

Results for CSc1ccccc1C(=O)Nc1ccc(C)c(C)c1 ?
FLuc counter: 15µM*; SMN2 splice enh: inconclusive; NPC1 promoter act: inconclusive; ELG1 genotox: inconclusive; Rab9 prom act: inconclusive; ELG1 DNA repair: inconclusive

Results for Cc1cc(NC(=O)c2ccccc2Cl)ccc1NC(=O)c1ccccc1Cl ?
FLuc counter: 12µM*; NPC1 promoter act: 17%; ELG1 genotox: -1%; Rab9 prom act: 17%; ELG1 DNA repair: 7%

How did COc1ccc(-c2nc3ccccc3o2)cc1OC do in these assays?
FLuc counter: 11µM*; NPC1 promoter act: inconclusive; ELG1 genotox: inconclusive; Rab9 prom act: 22%; ELG1 DNA repair: inconclusive

How did COC(=O)c1c(NC(=O)c2nc3ccccc3s2)sc2c1CCN(C(C)=O)C2 do in these assays?
FLuc counter: inconclusive; SMN2 splice enh: -7%; NPC1 promoter act: -2%; ELG1 genotox: -1%; Rab9 prom act: 18%; ELG1 DNA repair: inconclusive

How did CCN(CC)c1ccc(C=Nc2ccccc2)c(O)c1 do in these assays?
FLuc counter: 4.3µM*; SMN2 splice enh: 20%; NPC1 promoter act: -8%; ELG1 genotox: 6%; Rab9 prom act: -1%; ELG1 DNA repair: -2%

What do the screens show for `CCOC(=O)C(=CNc1cc(Cl)c(-c2ccco2)c(Cl)c1)C(=O)OCC`?
FLuc counter: inconclusive; NPC1 promoter act: -2%; ELG1 genotox: -5%; Rab9 prom act: -2%; ELG1 DNA repair: 21µM*

What do the screens show for `Cc1cc(C)cc(C(=O)NCC(=O)NNC(=O)CSc2ccccc2F)c1`?
FLuc counter: 2%; NPC1 promoter act: 1%; ELG1 genotox: -1%; Rab9 prom act: 4%; ELG1 DNA repair: 14%

Results for O=C(c1ccccc1)n1c(=S)nc2ccccn21 ?
FLuc counter: 0.43µM*; NPC1 promoter act: 1µM*; ELG1 genotox: 0.33µM*; Rab9 prom act: 3.5µM*; ELG1 DNA repair: inconclusive

What do the screens show for `O=C(c1cn(-c2ccccc2)nc1-c1ccccc1)N1CCN(c2ccccn2)CC1`?
FLuc counter: 11µM*; SMN2 splice enh: 7%; NPC1 promoter act: -1%; ELG1 genotox: -9%; Rab9 prom act: -5%; ELG1 DNA repair: inconclusive

What do the screens show for `COc1ccccc1N(C)S(=O)(=O)c1ccc(C(=O)Nc2cccc(Br)c2)cc1`?
ELG1 genotox: -18%; ELG1 DNA repair: 18µM*

Results for CC(=O)c1ccc(OCc2cc(C(=O)NC(C)CCn3cccn3)no2)cc1 (configuration not stated) ?
FLuc counter: 15µM*; NPC1 promoter act: 2.8µM*; ELG1 genotox: 18µM*; Rab9 prom act: 4µM*; ELG1 DNA repair: inconclusive

What do the screens show for `CN(C)c1ccc(NC(=O)N2CCOCC2)cc1`?
FLuc counter: 24µM*; SMN2 splice enh: inconclusive; NPC1 promoter act: 7%; ELG1 genotox: 15%; Rab9 prom act: 9%; ELG1 DNA repair: inconclusive

What do the screens show for `CSc1ccc(-c2nnn(Cc3ccccn3)n2)cc1`?
FLuc counter: 12µM*; SMN2 splice enh: inconclusive; NPC1 promoter act: 4µM*; ELG1 genotox: inconclusive; Rab9 prom act: 2.5µM*; ELG1 DNA repair: inconclusive

Results for O=C(CNC(=O)c1ccccc1F)Nc1ccccc1C(F)(F)F ?
FLuc counter: -2%; SMN2 splice enh: -1%; NPC1 promoter act: -13%; ELG1 genotox: 0%; Rab9 prom act: -1%; ELG1 DNA repair: 1%

How did Nc1n[nH]c(C2CC2)c1N=Nc1ccc(Cl)c(Cl)c1 do in these assays?
FLuc counter: inconclusive; NPC1 promoter act: 6%; ELG1 genotox: 8%; Rab9 prom act: -1%; ELG1 DNA repair: 5%

How did COc1ccc(CCNC(=O)CCc2c(C)nc3cc(-c4ccccc4)nn3c2C)cc1OC do in these assays?
FLuc counter: inconclusive; SMN2 splice enh: 20%

How did Cc1ccc(CNc2ccc(-c3nc(-c4ccccn4)no3)cc2[N+](=O)[O-])cc1 do in these assays?
FLuc counter: -17%

Results for CCOC(=O)c1oc2cc(O)c(CC)cc2c(=O)c1-c1cscn1 ?
FLuc counter: -19%; SMN2 splice enh: 14%; NPC1 promoter act: 1%; ELG1 genotox: 2%; Rab9 prom act: -6%; ELG1 DNA repair: 4%

What do the screens show for `CC(C)(C)c1ccc(C(=O)N2CCN(Cc3cc(=O)n4nc(-c5ccccc5F)sc4n3)CC2)cc1`?
FLuc counter: 6%

What do the screens show for `COc1ccccc1C(CC(=O)Nc1ccc(C)c(C)c1)c1ccc(OC(C)C)cc1` (configuration not stated)?
FLuc counter: 0%; NPC1 promoter act: -2%; ELG1 genotox: -5%; Rab9 prom act: -3%; ELG1 DNA repair: -19%

How did COc1ccc(-c2nc3cnc(N4CCNCC4)nc3n(CCc3ccccc3)c2=O)cc1 do in these assays?
SMN2 splice enh: 3%

Results for CCCS(=O)(=O)c1nc(S(=O)(=O)c2ccc(C)cc2)c(NCc2ccccc2)s1 ?
FLuc counter: -3%; SMN2 splice enh: 4%

How did O=[N+]([O-])c1ccc2c(c1)nc1n2CCN(C2CCCCC2)C1 do in these assays?
FLuc counter: 15µM*; SMN2 splice enh: 14µM*; NPC1 promoter act: inconclusive; ELG1 genotox: inconclusive; Rab9 prom act: 2.5µM*; ELG1 DNA repair: inconclusive

Results for CCCS(=O)(=O)c1c(S(=O)(=O)CCC)c2ccc(C(N)=O)cn2c1C(=O)c1ccc(OC)cc1 ?
FLuc counter: 0%; NPC1 promoter act: -6%; ELG1 genotox: 5%; Rab9 prom act: 3%; ELG1 DNA repair: 27%

What do the screens show for `Cn1nnnc1SCc1ccc(C(=O)Nc2nccs2)cc1`?
FLuc counter: 15µM*; SMN2 splice enh: 11µM*; NPC1 promoter act: 30%; ELG1 genotox: inconclusive; Rab9 prom act: inconclusive; ELG1 DNA repair: inconclusive

How did O=C(Nc1nc2ccccc2[nH]1)C1CCCO1 (configuration not stated) do in these assays?
FLuc counter: inconclusive; SMN2 splice enh: 29%; NPC1 promoter act: inconclusive; ELG1 genotox: 16%; Rab9 prom act: inconclusive; ELG1 DNA repair: inconclusive
